Experimental findings from PubChem BioAssay are described below.

In test [1] the test system is Human papillomavirus type 1a protein E7 (residues 44-93). Kind of test: small molecules binding HPV E7 44-93 – biochemical, small-molecule microarray, residues 44-93, 635 nm fluorescence, primary screen (AID 1108).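 Also: E7 fragment applied at 1 µg/mL in TBST for 1 h at 4 C; score combines spot fluorescence with its signal to noise ratio.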 The settings on record: fluorescence 635 nm, higher = more signal.
Test [2] can be described thus: hepatitis C replication reporter changes, two-sided – Huh7 cells, luciferase reporter, HCV replication inhibitor project, primary screen (AID 1109).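 Also: huh7 hepatoma cells harbouring a luciferase neomycin HCV replicon reporter; luciferase luminescence as measure of HCV replicon replication; test concentration not given here.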 Particulars: Huh7 HCV replicon luciferase reporter, 48 h; higher = more signal. (In general: A reporter such as luciferase makes a cellular process visible.)
Test [3] addresses Left-right determination factor 2 (Homo sapiens) (UniProt O00292). Kind of test: small molecules binding LEFTY2 protein – biochemical, small-molecule microarray, 635 nm fluorescence scan, primary screen (AID 1110). Particulars: higher = more signal.
The target of test [4] is Calmodulin-1 (Homo sapiens) (UniProt P0DP23). As to the kind of experiment: small molecules binding calmodulin-1 with EGTA – biochemical, small-molecule microarray, Cy5-labelled CALM1, profiling panel (AID 1111).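 Also: labelled calmodulin applied in Tris saline Tween buffer holding calcium plus EGTA and DTT.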 Particulars: Cy5-CALM1 binding fluorescence, higher = more signal.
For test [5] the target is unchanged. As to the kind of experiment: small molecules binding Ca-loaded calmodulin-1 – biochemical, small-molecule microarray, Cy5-labelled CALM1, plus calcium, artefact control for SMM control-protein annotation, profiling panel (AID 1112).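 Also: score merges spot fluorescence with signal to noise from triplicate slides.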 Particulars: Cy5-CALM1 binding fluorescence, higher = more signal.
A short description of test [6]: probe aWnt5a binding to arrayed compounds – biochemical, biotinylated probe, 635/667 nm fluorescence, primary screen (AID 1113).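 Also: score merges 667 nm fluorescence intensity with signal-to-noise per printed feature.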 Particulars: small-molecule microarray, higher = more signal.
Test [7] is described as follows: probe aShh binding to arrayed compounds – biochemical, biotinylated probe, 635/667 nm fluorescence, primary screen (AID 1114).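 Also: probe is biotin-labelled aShh protein from a stem cell growth factor screen; measures binding of labelled protein to compounds printed on the slide; score merges feature fluorescence at 667 nm with signal-to-noise.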 Particulars: small-molecule microarray, higher = more signal.
Test [8] can be described thus: probe aNog binding to arrayed compounds – biochemical, biotinylated probe, 635/667 nm fluorescence, primary screen (AID 1115).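 Also: probe is biotinylated aNog protein used at 0.15 µg/mL for 1 h at 4 C; z-score combines 667 nm fluorescence of each spot with its signal to noise.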 Particulars: small-molecule microarray, higher = more signal.
For test [9], the target named is Torsin-1A-interacting protein 1 (Homo sapiens) (UniProt Q5JTV8). As to the kind of experiment: compound microarray binding of lysate hLAP1 – cell lysate, small-molecule microarray, COS7 lysate, 635/667 nm fluorescence, primary screen (AID 1116). The settings on record: 635 nm fluorescence, higher = more signal.
Chain of Torsin-1A-interacting protein 1 (Homo sapiens) (Q5JTV8 whole entry, looked up): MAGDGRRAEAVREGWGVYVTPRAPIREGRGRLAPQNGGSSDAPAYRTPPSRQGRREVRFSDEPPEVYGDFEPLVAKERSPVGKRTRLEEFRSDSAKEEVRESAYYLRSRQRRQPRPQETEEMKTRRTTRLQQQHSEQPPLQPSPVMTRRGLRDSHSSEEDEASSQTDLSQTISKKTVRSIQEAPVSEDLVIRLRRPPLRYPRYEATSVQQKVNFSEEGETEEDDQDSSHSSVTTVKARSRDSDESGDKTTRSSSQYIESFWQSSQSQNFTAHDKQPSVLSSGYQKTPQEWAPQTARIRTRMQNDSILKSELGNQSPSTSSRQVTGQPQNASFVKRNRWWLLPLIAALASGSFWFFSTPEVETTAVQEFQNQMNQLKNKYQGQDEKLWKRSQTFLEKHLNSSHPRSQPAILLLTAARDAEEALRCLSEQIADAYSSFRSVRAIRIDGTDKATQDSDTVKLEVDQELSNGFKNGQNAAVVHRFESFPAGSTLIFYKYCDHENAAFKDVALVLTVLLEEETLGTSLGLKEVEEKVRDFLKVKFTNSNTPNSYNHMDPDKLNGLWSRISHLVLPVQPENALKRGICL
The target of test [10] is Alpha-bungarotoxin (Bungarus multicinctus) (UniProt P60615). As to the kind of experiment: compounds binding labelled alpha-BTX control protein – biochemical, small-molecule microarray, Alexa647 label, 635/667 nm fluorescence, artefact control for SMM control protein annotation, profiling panel (AID 1117). Particulars: alpha-BTX-A647 binding fluorescence, higher = more signal.
Chain of Alpha-bungarotoxin (Bungarus multicinctus) (P60615 whole entry, looked up): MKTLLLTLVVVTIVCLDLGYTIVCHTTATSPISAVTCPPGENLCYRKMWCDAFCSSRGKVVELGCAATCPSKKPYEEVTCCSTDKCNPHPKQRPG

Chain of Left-right determination factor 2 (Homo sapiens) (O00292 whole entry, looked up): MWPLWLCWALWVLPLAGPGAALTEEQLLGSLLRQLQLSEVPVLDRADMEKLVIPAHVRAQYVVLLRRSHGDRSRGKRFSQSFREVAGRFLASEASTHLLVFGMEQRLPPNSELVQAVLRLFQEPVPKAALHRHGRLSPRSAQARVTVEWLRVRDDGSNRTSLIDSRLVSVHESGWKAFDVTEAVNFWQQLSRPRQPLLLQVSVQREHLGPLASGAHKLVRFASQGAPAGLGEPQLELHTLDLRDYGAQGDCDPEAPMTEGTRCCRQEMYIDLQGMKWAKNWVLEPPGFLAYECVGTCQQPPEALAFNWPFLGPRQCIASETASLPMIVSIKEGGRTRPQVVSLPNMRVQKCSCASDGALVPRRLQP

Turning to `CN1C(=O)C2C=CC(C(O)c3ccccn3)N(N(c3ccccc3)c3ccccc3)C2C1=O` (stereo not given), the composite z-score was -0.686 in [1]; -0.0321 in [3]; 0.0023 in test [4]; -0.0692 in [5]; -0.0735 in test [6]; 0.0684 in [7]. The composite z-score turned out to be 0.427 in test [8], 1.07 in [9] and 0.451 in [10]. In addition, in [2], the z-score was -0.276.
`COCCOC(=O)N1C(=O)[C@@]2(c3ccccc31)[C@H](C(=O)N1CCN(c3ncccn3)CC1)[C@H]1C(=O)O[C@H](c3ccccc3)[C@H](c3ccccc3)N1[C@@H]2c1ccc(O)cc1`: the composite z-score in test [1] is 0.97; in test [3], 0.256; in test [4] it was 0.949; in [5] it was 0.166; in test [6] it was -0.0735; in [7], 0.191. Further, the composite z-score in test [8] is 0.893; in test [9] it was 0.482; in test [10] it was 1.72. The same compound showed a z-score in test [2] of -1.57.
As to `CN(C)C(=O)C1N=C(c2ccc(OCCCO)cc2)N(c2ccccc2)O1` (stereo not given), the composite z-score in test [1] is 1.41; in [3], 1.28; in [4], 1.21; in [5] it was -0.0846; in test [6], -0.0486; in test [7] it was -0.0733. Also, the composite z-score in test [8] is -0.461; in [9], 0.81; in test [10], 0.741. In test [2], this compound gave a z-score of -0.842.
With `CC(C)(C)N1CC=CC23O[C@@H]4C=CCCOC(=O)C4[C@H]2C(=O)N(CCO)[C@@H]3C1=O` (stereo not given in full), the composite z-score in test [1] is -0.282; in test [3] it was -0.475; in test [4], -0.504; in test [5], -0.511; in test [6], -0.0924; in test [7] it was -0.0146. For the same compound, the values for the composite z-score in test [8], in test [9] and in test [10] were 0.0417, -0.108 and 1.37, respectively. The same compound gave a z-score in [2] of 0.361.
Regarding `COc1ccc(NC(=O)O[C@H]2[C@H](OC(=O)Nc3ccccc3)[C@H](OC(=O)Nc3ccccc3)[C@@H](OC)O[C@@H]2CO)cc1`, the composite z-score in test [1] is 1.25; in test [3], 0.249; in [4] it was 0.692; in test [5], -0.17; in test [6], 0.161; in test [7] it was 0.163. Further, the composite z-score is -0.413 in [8], 0.634 in test [9] and 1.12 in [10]. In test [2], this compound had a z-score of -2.76.
Regarding `CCCCCCc1nc(C2CC2)cc2c1[Si](C(C)C)(C(C)C)OC2`, the composite z-score in [1] was -1.03; in test [3], -0.53; in [4], 0.208; in test [5], 0.0599; in [6], -0.184; in [7], -0.214. In addition, the composite z-score in test [8] is -0.0784; in test [9], -0.476; in test [10], -0.221. For the same compound, in test [2], the z-score is -0.622.
As for `Cc1ccc(S[C@]2(C(=O)NCC(F)(F)F)CC(=O)N(C3CCCCC3)[C@@H]2c2ccc(CO)cc2I)cc1`, the composite z-score was 1.42 in [1]; 0.394 in [3]; 1.01 in test [4]; -0.077 in [5]; -0.122 in test [6]; 0.184 in test [7]. Further, the composite z-score is -0.422 in test [8], 0.958 in [9] and 0.587 in test [10]. The z-score in [2] is -2.3.
For `O=C1NC(=O)C2C1C=CC(C(O)CCc1ccccc1)N2Nc1ccc(Cl)cc1Cl` (stereo not given), the composite z-score was -0.72 in test [1]; -0.448 in test [3]; 1.54 in test [4]; 0.819 in [5]; 0.539 in [6]; -0.0571 in [7]. Moreover, the composite z-score in test [8] was 1.04; in [9] it was 1.97; in [10], 2.65. The z-score in test [2] was -0.271.
`O=C1OCC=C[C@H]2OC34C=CCN(c5ccc(Cl)cc5)C(=O)[C@H]3N(CCO)C(=O)[C@@H]4[C@@H]12` (stereo not given in full): the composite z-score was -0.0723 in test [1]; -0.884 in test [3]; -0.577 in test [4]; 0.515 in test [5]; -0.28 in test [6]; -0.304 in test [7]. In addition, the composite z-score was -0.115 in [8], 0.0143 in test [9] and -0.003 in test [10]. The compound also gave a z-score in test [2] of -0.515.
As to `O=C1O[C@H](c2ccccc2)[C@H](c2ccccc2)N2[C@H]1[C@@H](C(=O)N1CCN(c3ncccn3)CC1)[C@]1(C(=O)Nc3ccc(C#CC4(O)CCCCCC4)cc31)[C@H]2c1ccc(OCCO)cc1`, the composite z-score stood at 1.44 in test [1]; 1.51 in [3]; 2.26 in [4]; 1.24 in test [5]; 0.793 in test [6]; 0.543 in test [7]. Further, the composite z-score in test [8] was 2.34; in [9], 3.93; in test [10] it was 2.81. The same compound showed a z-score in [2] of -1.58.
In the case of `COCCOC(=O)N1C(=O)[C@@]2(c3cc(C#CC4=CCCCC4)ccc31)[C@H](c1ccc(OCCO)cc1)N1[C@H](c3ccccc3)[C@H](c3ccccc3)OC(=O)[C@H]1[C@@H]2C(=O)N1CCN(c2ncccn2)CC1`, the composite z-score in [1] was 1.05; in test [3] it was 0.671; in [4], 0.623; in test [5], 0.189; in test [6], -0.034; in test [7] it was -0.0146. Besides, the composite z-score was determined as 0.759 in test [8], 0.835 in test [9] and 0.418 in test [10]. This compound also gave a z-score in test [2] of -0.807.
For `COc1ccc([Si](C)(C)[C@H]2[C@H](CCO)O[C@@]3(C(=O)N(Cc4cccc(N5C(=O)COc6ccccc65)c4)c4ccccc43)[C@@H]2C)cc1`, the composite z-score was -0.502 in [1]; 0.0828 in test [3]; 0.851 in test [4]; 0.675 in test [5]; -0.0417 in test [6]; -0.0146 in test [7]. In addition, the composite z-score in test [8] was determined as 0.26; in test [9] it was 0.474; in test [10] it was 0.252. In [2], this compound gave a z-score of -4.98.
As to `COC(=O)[C@@]1(Cc2ccc(F)cc2)[C@H]2c3cc(C(=O)N4CCCC4)n(CCc4ccc(O)c(O)c4)c3C[C@H]2CN1C(=O)c1ccccc1`, the composite z-score in test [1] is -0.369; in [3], -0.772; in test [4], 0.765; in test [5] it was 0.694; in test [6], 0.752; in test [7] it was 2.04. The composite z-score in test [8] was 2.27; in test [9], 0.661; in [10], -0.125. In addition, the z-score in [2] was -1.79.
Take `CN1C(=O)C2C=CC(C(O)c3cccc4ccccc34)N(N3CCCCC3)C2C1=O` (stereo not given): the composite z-score in test [1] was 0.817; in test [3] it was 0.349; in [4], 2.23; in test [5], 1.02; in test [6], -0.027; in test [7] it was -0.0055. In addition, the composite z-score stood at 1.04 in [8], 2.45 in [9] and 1.67 in [10]. In test [2], this compound gave a z-score of -0.474.
In the case of `COC(=O)[C@@]1(Cc2ccc(F)cc2)[C@H]2c3cc(C(=O)N(C)C)n(CCc4ccc(O)c(OC)c4)c3C[C@H]2CN1C(=O)c1ccccc1`, the composite z-score in test [1] was 0.768; in test [3], 0.543; in test [4] it was 0.187; in test [5], -0.323; in test [6] it was 1.2; in test [7], 2.74. Besides, the composite z-score in [8] was 2.48; in test [9], 0.279; in [10], 0.434. The compound also displayed a z-score in test [2] of 1.09.
As for `CCCCN1CC=CC23O[C@@H]4/C=C\CCC(C)OC(=O)C4[C@H]2C(=O)N(C(CO)C(C)C)[C@@H]3C1=O` (stereo not given in full), the composite z-score in test [1] was -0.164; in [3], -0.406; in [4], -0.708; in [5], -0.926; in test [6], -0.0403; in test [7] it was 0.186. Further, the values for the composite z-score in test [8], in test [9] and in test [10] were -0.278, 1.36 and -0.312, respectively. In [2], this compound displayed a z-score of -0.768.
`CCCCCCCCCCC(O)C1C=CC2C(=O)N(C)C(=O)C2N1Nc1ccc([N+](=O)[O-])cc1[N+](=O)[O-]` (stereo not given): the composite z-score in test [1] is 1.38; in test [3], -0.323; in test [4] it was 1.62; in [5], 1.05; in test [6], 0.0308; in test [7], 0.151. For the same compound, the composite z-score turned out to be 0.441 in test [8], 1.83 in [9] and 1.18 in [10]. The compound also came in with a z-score in test [2] of -1.06.
